A selection: hits, their analogues and other compounds. The true share with any hit is near 3.5%.
TEAD-YAP inh: TEAD-YAP interaction inhibition; HEK-TIYL cells, TEAD-Gal4/YAP UAS-luciferase luminescence; inhibition, % at 9.12 µM; actives 1.4% (n = 640,000); AID 1259422; in the data active = inhibition above about 32%;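 note: 0% = median of test compound wells and 100% = reference inhibitor wells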
GPR151 ag: activators of human GPR151. activation, % at 11.2 µM. actives 1% (n = 650,000). PathHunter beta-arrestin GPR151 cells, luminescence; in the data active = activation above about 4.9%;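 note: 0% = median of compound wells and 100% = cells with positive control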
FBW7 activator: activators of human E3 ligase FBW7; Q969H0; AlphaScreen FBW7–phospho-cyclin E peptide binding, activator screen; normalized activity (activation), % at 26.1 µM; actives 0.13% (n = 650,000); AID 1259310; in the data active = normalized activity above about 1.9%;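 note: purified mutant Fbw7 with reduced substrate affinity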
MITF inh: human MITF inhibition, primary screen; inhibition, % at 2.6 µM; AlphaScreen MITF homodimerization, bead proximity signal; actives 0.91% (n = 650,000); in the data active = inhibition above about 50%;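 note: 0% = vehicle wells with protein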
Target sequence (O75030 whole entry, looked up): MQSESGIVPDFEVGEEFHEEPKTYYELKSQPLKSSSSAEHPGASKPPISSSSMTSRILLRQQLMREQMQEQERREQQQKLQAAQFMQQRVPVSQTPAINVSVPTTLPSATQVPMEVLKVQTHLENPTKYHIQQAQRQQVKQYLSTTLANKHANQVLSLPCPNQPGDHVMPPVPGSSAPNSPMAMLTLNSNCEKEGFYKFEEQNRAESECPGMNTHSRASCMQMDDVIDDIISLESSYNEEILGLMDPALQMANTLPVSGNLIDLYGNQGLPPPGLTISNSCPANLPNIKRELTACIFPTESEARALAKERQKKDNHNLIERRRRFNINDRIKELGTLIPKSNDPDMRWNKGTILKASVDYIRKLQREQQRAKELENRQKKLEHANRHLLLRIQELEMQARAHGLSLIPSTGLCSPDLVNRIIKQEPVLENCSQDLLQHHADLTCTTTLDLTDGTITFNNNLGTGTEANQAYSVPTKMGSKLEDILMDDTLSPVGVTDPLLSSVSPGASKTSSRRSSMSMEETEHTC
GPR151 confirm: human GPR151 activation, confirmation screen | shares compounds with GPR151 ag | GPR151 PathHunter beta-arrestin cells, luminescence, 90 min; % of EA-reagent control over plate median | activation, % at 11.2 µM | 6,700 tested, under 10 active;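 active = mean percent activation across replicates above the confirmation screen cutoff of 4.91%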
GPR119 ag: activates human GPR119 in a GPR151 counter-screen; shares compounds with GPR151 ag; GPR119 PathHunter beta-arrestin cells, luminescence, 90 min; 0 = compound-well median, 100 = enzyme-acceptor control; activation, % at 11.2 µM; actives 0.3% (n = 6,700);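 active = mean percent activation in the counterscreen above 29.09%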;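 note: counterscreen on off-target GPR119 to flag nonselective hits from the GPR151 activator screen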
Active calls of the source: *; / = not tested or not shown.

SMILES	TEAD-YAP inh	GPR151 ag	FBW7 activator	MITF inh	GPR151 confirm	GPR119 ag
O=C(c1ccco1)N(Cc1ccccc1F)C1CCS(=O)(=O)C1 (configuration not stated)	-2.8	5.3*	0.3	-12.1	-0.9	-1.1
Cn1c2ccccc2n2c(=O)n(CC(=O)Nc3ccc(F)cc3)nc12	-4.7	-0.2	0.0	-6.2	/	/
Cc1cc(Cl)c(OCCCn2cncn2)c(Br)c1	-0.1	-0.4	0.2	4.4	/	/
CCc1nnc(-c2cc3ccccc3n2CC(=O)Nc2cccc(Cl)c2)o1	9.2	5.3*	-0.1	-8.6	-0.5	-8.5
CCOP(=O)(OCC)c1nc(-c2cccc([N+](=O)[O-])c2)oc1N1CCCCC1	-5.3	10.9*	-0.1	3.3	0.6	5.2
CC(C)C(NC(=O)c1cccc([N+](=O)[O-])c1)C(C)C	3.0	1.2	0.0	-1.3	/	/
Cc1cccc(Nc2nc3nonc3nc2Nc2ccc(I)cc2)c1C	12.8	-0.2	0.1	7.9	/	/
COc1cc(C(=O)N2CCCC2C(=O)O)cc(OC)c1OC (configuration not stated)	2.9	5.0*	-0.7	22.0	-0.3	8.2
CCOC(=O)c1cccc(NC(=O)n2ncc3cc(Cl)ccc32)c1	84.6*	5.6*	-0.1	1.5	0.4	-2.9
CCOc1ccccc1/C=N\Nc1nccs1	3.9	0.5	0.0	7.8	/	/
O=C(CCNc1c(N2CCCC2)c(=O)c1=O)NC1CCCCCC1	-3.9	7.2*	-0.4	0.6	0.1	2.0
Cc1cc(C(=O)COC(=O)/C=C/c2cnc3ccccc3n2)c(C)n1CC1CCCO1 (configuration not stated)	4.5	-0.1	0.1	10.6	/	/
COc1ccc(CCNc2ccnc(Nc3ccc(-n4ccnc4)cc3)n2)cc1	82.5*	6.5*	-0.2	-0.4	2.4	38.3*
COc1cccc(C=O)c1OCc1ccc(F)cc1	0.0	5.2*	0.0	-11.9	0.5	-5.3
CC(=O)NC(Nc1nnc(-c2ccccc2)s1)C(Cl)(Cl)Cl (configuration not stated)	21.6	3.3	0.1	-6.1	/	/
O=C(Cn1cnc2ccccc21)Nc1cccc(-c2cn3c(n2)SCC3)c1	4.3	-0.2	-0.1	7.2	/	/
CCN(c1ccccc1)S(=O)(=O)c1ccc(F)c(C(=O)Nc2ccc(OC)cc2)c1	4.6	8.7*	0.2	13.6	-1.6	-15.2
COc1ccc(CCN(C)C2CCCN(Cc3ccncc3)C2)cc1OC (configuration not stated)	3.3	9.1*	0.1	-13.8	0.0	4.0
Brc1ccc2nc(N3CCN(c4ccccc4)CC3)nc(-c3ccccc3)c2c1	-4.1	3.5	0.1	-0.9	/	/
Cc1nn(-c2ccc(Nc3ccc(NC(=O)c4cccc(F)c4)cc3)nn2)c(C)c1C	-21.9	7.6*	0.0	-13.4	2.7	14.5
CCC(C)c1ccccc1OCCOCCN1CCCC1 (configuration not stated)	1.6	-0.4	-0.1	12.3	/	/
O=C(O)CCn1c(SCc2cc(=O)n3cc(Br)ccc3n2)nc2ccsc2c1=O	2.2	1.2	0.0	1.2	/	/
COc1ccc(CNC(=O)c2noc(C)c2[N+](=O)[O-])cc1	8.6	5.0*	-0.1	7.8	-0.4	4.5
CC1=C(C(=O)OCC2CCCO2)C(c2ccc([N+](=O)[O-])cc2)NC(=O)N1 (configuration not stated)	3.2	0.0	-0.1	-0.8	/	/
O=C(N/N=C/c1cccc(Cl)c1)c1ccc(O)cc1	-33.8	0.5	0.0	-4.4	/	/
SMILES	TEAD-YAP inh	GPR151 ag	FBW7 activator	MITF inh	GPR151 confirm	GPR119 ag
c1cc(NC2CCNCC2)c2ccncc2c1	12.8	0.2	-0.8	17.3	/	/
NC(=O)C1CCN(S(=O)(=O)c2ccc3[nH]cc(C(=O)O)c(=O)c3c2)CC1	7.6	-1.8	0.2	18.8	/	/
C/C(=N\NC(=O)c1cc(-c2ccco2)[nH]n1)c1ccc(O)cc1	6.0	7.4*	-0.1	8.5	0.3	11.3
COc1ccc(-c2noc(CNC(=O)Cc3ccccc3OC)n2)cc1	7.3	-0.3	-0.1	-5.9	/	/
Oc1ccc(-c2nc(-c3cccc(C(F)(F)F)c3)c(-c3ccccc3)[nH]2)cc1	11.6	5.8*	0.2	6.7	-0.3	-3.9
Cc1ccc(C)c(S(=O)(=O)NC(C)C(=O)Nc2ccc(Cl)c(Cl)c2)c1 (configuration not stated)	3.0	5.9*	0.0	1.6	0.3	-7.3
O=C(Nc1ccncc1)c1cc(-c2ccncc2)nc2ccccc12	-15.2	5.2*	0.2	-4.5	2.7	14.6
O=C(Nc1nncs1)c1cccc(Br)c1	-14.7	2.5	0.0	0.3	/	/
Nc1cccc(S(=O)(=O)Nc2cccc(C(F)(F)F)c2)c1	-5.3	1.0	-0.2	-3.0	/	/
CC(=O)Nc1ccc(NC(=O)c2cccc(-c3ccc(C(N)=O)cc3)n2)cc1	5.2	12.6*	-0.2	5.2	0.3	-6.4
CCOC(=O)c1c(NC(=O)CN(C)C)sc(C)c1C	6.0	0.2	0.2	5.4	/	/
CCOC(=O)C1=C(C)NC2=C(C(=O)CCC2)C1c1ccc2c(c1)OCO2 (configuration not stated)	13.9	0.5	-0.1	5.7	/	/
CN1CCCc2cc(C(CNC(=O)c3ccc(Cl)cc3)N(C)C)ccc21 (configuration not stated)	-3.3	-0.8	-0.1	3.2	/	/
CCN1CCCC1CNC(=O)c1c(O)c2c([nH]c1=O)CCCC2 (configuration not stated)	4.7	6.8*	0.1	6.0	0.0	1.8
COc1ccc(N2CCN(C3CCCN(C(=O)CCN4CCCCO4)C3)CC2)cc1 (configuration not stated)	-4.8	5.3*	0.0	5.8	1.0	9.9
CCC(C)NCCOc1ccccc1I (configuration not stated)	8.0	5.4*	-0.1	23.5	0.4	3.6
CCN(CC)c1nc(NCc2cccnc2)nc(N2CCN(c3ccccn3)CC2)n1	-0.9	6.0*	0.1	6.7	-0.8	-13.8
COCCNC(=O)c1ccc(CN2CCC(Cc3ccccc3)CC2)cc1	11.2	5.0*	-0.1	-15.6	-0.5	1.0
COc1ccc(CN(C)CCN(C)C)cc1OC	-7.1	-0.3	0.4	15.7	/	/
O=C(NCCc1ccc(F)cc1)c1ccc([N+](=O)[O-])cc1Cl	-83.5	11.2*	0.0	11.4	-0.1	7.5
O=C1NC(c2ccccc2)=NC1(NS(=O)(=O)c1ccc(Cl)cc1)C(F)(F)F (configuration not stated)	-1.8	6.9*	0.3	9.4	0.1	2.7
Cc1ccc(NC(=O)CCNc2c(N3CCCC3)c(=O)c2=O)cc1Cl	1.6	12.5*	-0.1	-5.5	1.4	-4.4
